Screens: PubChem, Johns Hopkins Ion Channel Center
KCNQ2 enhance = enhances the rat KCNQ2 potassium channel; CHO-K1 KCNQ2, FluxOR thallium flux fluorescence; stronger effect = higher value; 310,000 tested, 0.54% active; B-score at 10 µM; AID 2239;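 active = fluorescence ratio B-score at least 3 SD of library B-scores, with initial fluorescence B-score within 3 of them, cut at about 5.3 in these data; same plate scores as AID 2156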;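 also: B-score of peak minus minimum over baseline fluorescence ratio after K+ and Tl+ stimulus; positive B-score means potentiation of KCNQ2 with more thallium influx and brighter signal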
KCNQ2 block = KCNQ2 (rat) channel inhibition | CHO-K1 KCNQ2, FluxOR thallium flux, 20 min; stronger effect = lower value | B-score at 10 µM | 310,000 tested, 1.1% active | AID 2156;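 active = fluorescence ratio B-score at most minus 3 library SDs, with starting brightness B-score within 2 library SDs, cut at about -5.5 in these data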
KCNQ2 inh conf = confirmation of rat KCNQ2 potassium channel inhibitors; shares compounds with KCNQ2 block; KCNQ2-expressing cells, thallium flux, inhibition; stronger effect = lower value; activity change, negative = inhibition, % at 10 µM; 1,000 tested, 57% active; AID 493025
KCNQ1 spec = human KCNQ1 activity in KCNQ2 inhibitor specificity screen. KCNQ1-expressing cells, FluxOR thallium flux fluorescence; stronger effect = lower value. 1,000 tested, 15% active. shares compounds with KCNQ2 block. AID 493026. activity change, negative = inhibition, % at 10 µM;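 active = activity change at least 3 SD of negative controls below their mean in both duplicate wells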;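 also: CHO cells stably transfected with KCNQ1 and depolarized by potassium stimulus; peak minus minimum fluorescence over baseline after thallium addition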
CHO Tl ctr = KCNQ2 inhibitor counter-screen hit in parental CHO cells; thallium flux counter-screen; stronger effect = lower value; shares compounds with KCNQ2 block; activity change, % at 10 µM; 1,000 tested, 14% active
KCNQ2 inh confirm = rat KCNQ2 inhibition confirmed by electrophysiology | 550 tested, 49% active | KCNQ2-expressing cells, automated patch clamp current | calls only at 10 µM | shares compounds with KCNQ2 block
Kir21 confirm = confirmation of mouse Kir2.1 potassium channel inhibitors | shares compounds with KCNQ2 enhance | Kir2.1-expressing cells, FluxOR thallium flux fluorescence; stronger effect = lower value | Tl flux remaining, % of negative control (stronger effect = lower value), % at 10 µM | 2,300 tested, 41% active | AID 2032;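 active = Primary-screen hit whose thallium flux fell at least 3 control SD below untreated wells in both duplicates, with normal baseline fluorescence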
Target sequence (P35561 whole entry, looked up): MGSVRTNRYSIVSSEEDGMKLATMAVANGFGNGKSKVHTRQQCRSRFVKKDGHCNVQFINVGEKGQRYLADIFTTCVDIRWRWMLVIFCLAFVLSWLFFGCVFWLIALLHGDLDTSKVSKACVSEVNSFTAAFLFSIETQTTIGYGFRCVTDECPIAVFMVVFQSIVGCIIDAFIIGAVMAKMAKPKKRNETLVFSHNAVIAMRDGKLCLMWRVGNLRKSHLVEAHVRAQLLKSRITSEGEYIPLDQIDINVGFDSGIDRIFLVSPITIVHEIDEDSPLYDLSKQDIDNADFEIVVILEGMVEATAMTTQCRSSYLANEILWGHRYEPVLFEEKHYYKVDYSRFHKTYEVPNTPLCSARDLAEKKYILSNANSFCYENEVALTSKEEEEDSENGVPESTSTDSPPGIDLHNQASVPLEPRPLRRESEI
HEK293 ctr = counter-screen for Kir2.1 inhibitors: effect in parental HEK293 cells. shares compounds with KCNQ2 enhance. FluxOR thallium flux fluorescence; 0% = unstimulated blank wells. FluxOR signal as % of negative control (100 = no effect), % at 10 µM. 2,300 tested, 19% active. AID 2105;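 active = dye signal at least 3 control SD above or below untreated wells in both duplicates, raw fluorescence within 3, either direction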;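 also: percent is based on the flux ratio of peak minus minimum fluorescence over baseline F0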
Hits are given with their value; i = inactive; nt = no result given; + = active, no number; ! = not active in a repeat. In the library only some 1.6% were active in any assay of this set; here they are far more common. Unless noted, no rule for the calls is given here.

SMILES | KCNQ2 enhance | KCNQ2 block | KCNQ2 inh conf | KCNQ1 spec | CHO Tl ctr | Kir21 confirm | HEK293 ctr | others
CCC(C)(C)c1ccc(OCCCC[n+]2cccc(C)c2)c(C(C)(C)CC)c1 | i | -8.4 | i | i | i | 33% | i
CCOc1cc(/C=N/N=C(N)N)ccc1OCc1ccc(Cl)cc1 | i | -10 | i | i | i | 62% | i
Cc1c(Cl)cccc1NC(=S)N1CCN(S(=O)(=O)c2cccs2)CC1 | nt | i | nt | nt | nt | nt | nt
Cc1ccccc1OCc1n(CC(=O)OC2CC(C)CCC2C(C)C)c2ccccc2[n+]1C (configuration not stated) | i | -11 | -40%! | i | i | 14% | i | KCNQ2 inh confirm=+
COc1ccc(-c2csc(NC(=O)c3ccccc3Br)c2C(=O)O)cc1 | i | i | nt | nt | nt | nt | nt
CCN(CC(=O)Nc1ccccc1OC)C(=O)c1cc(-c2ccccc2)nn1-c1ccccc1 | nt | i | nt | nt | nt | nt | nt
CCc1cc(Br)ccc1NC(=S)NCCc1ccccc1 | nt | i | nt | nt | nt | 62.0% | i
Cc1cc(C)n(C(=O)c2c([N+](=O)[O-])c(C)nn2C)n1 | i | i | nt | nt | nt | nt | nt
CCCSc1nc(NCc2ccco2)c2c3c(sc2n1)COC(C)(C)C3 | i | -9.8 | i | i | i | nt | nt
Cc1ccc(C)[n+](CC(=O)c2ccc(-c3ccccc3)cc2)c1 | i | i | nt | nt | nt | nt | nt
CC1(C)C2CCC1(C)C(OC(=O)C[n+]1ccccc1)C2 (configuration not stated) | nt | i | nt | nt | nt | nt | nt
CCN1CCN(c2cc(C(C)C)nc3c(-c4ccccc4)c(C)nn23)CC1 | nt | i | nt | nt | nt | 60.0% | i
Cc1ccc(Nc2nc(-c3cccs3)cs2)nc1 | i | i | nt | nt | nt | i | i
CC[C@@H](C)[C@H](CNC)NC[C@@H](Cc1cccc2ccccc12)NCCc1cccc(C(F)(F)F)c1 | i | -8.5 | -29% | i | i | 22% | i | KCNQ2 inh confirm=i
CC(=O)Nc1ccc(S(=O)(=O)NC(C)(C#N)C2CC2)cc1 (configuration not stated) | i | i | nt | nt | nt | nt | nt
COCCSc1nc(N)c2c3c(sc2n1)CN(C)CC3 | nt | i | nt | nt | nt | nt | nt
N=C(N)SCc1cn(-c2ccccc2)nc1-c1ccc(Br)cc1 | i | -12 | i | i | i | 13% | 56%
CCOC(=O)C(CSCC(=O)c1ccc(Cl)cc1Cl)NC(=O)OC(C)(C)C (configuration not stated) | i | -7.7 | -28% | i | i | nt | nt | KCNQ2 inh confirm=+
CCc1ccc(C(O)(CNCc2ccccc2)c2ccccc2)cc1 (configuration not stated) | i | -6.9 | -32% | -36% | -28% | 69% | i | KCNQ2 inh confirm=i
CC(=O)Nc1ccc(NC(=O)c2ccco2)cc1 | i | i | nt | nt | nt | nt | nt
O=[N+]([O-])c1cccc2nc(-c3ccccc3)c(-c3ccccc3)nc12 | i | -7.6 | -28% | i | i | nt | nt | KCNQ2 inh confirm=i
COc1ccc(C(CNC(=O)c2oc3cc(Br)ccc3c2C)N2CCCCC2)cc1 (configuration not stated) | nt | i | nt | nt | nt | nt | nt
Nc1ccc(N=Nc2ccccc2O)c(N)c1 | i | i | nt | nt | nt | nt | nt
CCOc1ccc(C(C)=O)cc1CN1c2ccc(S(N)(=O)=O)cc2CC1C (configuration not stated) | nt | i | nt | nt | nt | nt | nt
CCOC(=O)Nc1ccc2c(c1)N(C(=O)CN1CCN(CCO)CC1)c1ccccc1CC2 | i | i | nt | nt | nt | nt | nt
SMILES | KCNQ2 enhance | KCNQ2 block | KCNQ2 inh conf | KCNQ1 spec | CHO Tl ctr | Kir21 confirm | HEK293 ctr | others
Clc1ccccc1Cc1noc(CN2CCN(c3cnccn3)CC2)n1 | nt | i | nt | nt | nt | nt | nt
CCN(CC(=O)Nc1ccc(C)c(S(=O)(=O)N2CCOCC2)c1)Cc1ccccc1 | i | i | nt | nt | nt | nt | nt
COc1ccc(CNCCC(c2ccc(OC(C)C)cc2)c2ccccc2OC)cc1OC (configuration not stated) | nt | i | nt | nt | nt | nt | nt
Cc1cccc(-c2cc(C(=O)Nc3ccncc3)c3ccccc3n2)c1 | nt | i | nt | nt | nt | nt | nt
Cc1cc(C)c(OCC(=O)NCC2CCCO2)c(C)c1 (configuration not stated) | nt | i | nt | nt | nt | nt | nt
O=C(/C=C/c1ccc(Cl)cc1)c1cccnc1 | i | -7.6 | -28% | i | i | 68% | i | KCNQ2 inh confirm=i
